Results taken from the supplement of paper PMC3414501.
Counter-ions that a name gives are not always drawn.

Experiments:
[1] = tested on: S. cerevisiae SK1 pCDA2-eGFP (USY613), sporulating; experiment: CDA2-GFP sporulation assay sensitivity score (z-score vs DMSO controls); higher = stronger inhibition of sporulation, active = hit call of the paper;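 note: active if sensitivity score above 5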
[2] = tested on: S. cerevisiae NKY1551 his4x/his4B, sporulating; experiment: HIS4 meiotic recombination assay sensitivity score (z-score vs DMSO controls); higher = stronger inhibition of sporulation/recombination, active = hit call of the paper;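 note: active if sensitivity score above 5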
[3] = tested on: S. cerevisiae AD1-9 (efflux-pump deficient), vegetative growth in YPD; experiment: growth sensitivity score (doubling time z-score vs DMSO controls); higher = slower growth, strongly negative scores also mark growth inhibition (complete suppression), active = hit call of the paper
Procedure, shortened: (§1)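 Saccharomyces cerevisiae strains BY4741 and AD1-9 were seeded in rich medium in microtiter plates at an OD600 of 0.065. Compounds were added at a 1:100 dilution of DMSO stock. Optical density was read every 15 min for 24 hours on a Tecan GENios reader. Average doubling time was the time taken to reach a set generation point divided by generation number, and the growth sensitivity score was (compound mean − DMSO-control mean)/DMSO-control SD, using eight DMSO controls per experiment.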

[4] = tested on: S. cerevisiae BY4741 (wild-type), vegetative growth in YPD; experiment: as above
Procedure, shortened: as §1

CCCCCNC(=N)N/N=C/c1c[nH]c2ccc(OC)cc12 [Tegaserod maleate] (stock concentration (mM, diluted 1:100): 7.2)
CDA2-GFP sporulation assay sensitivity score [1]: -3.28 (inactive) | HIS4 meiotic recombination assay sensitivity score [2]: -0.84 (inactive)

CC(C)c1ccc2oc3nc(N)c(C(=O)O)cc3c(=O)c2c1 [Amlexanox] (stock concentration (mM, diluted 1:100): 10)
CDA2-GFP sporulation assay sensitivity score [1]: -0.73 (inactive) | HIS4 meiotic recombination assay sensitivity score [2]: 0.07 (inactive) | growth sensitivity score [3]: 0.42 (inactive) | growth sensitivity score [4]: 1.8 (inactive)

COc1cc(-c2ccc(=O)[nH]n2)ccc1OC(F)F [Zardaverine] (stock concentration (mM, diluted 1:100): 11.7)
CDA2-GFP sporulation assay sensitivity score [1]: 1.43 (inactive) | HIS4 meiotic recombination assay sensitivity score [2]: -0.18 (inactive) | growth sensitivity score [3]: 2.67 (active) | growth sensitivity score [4]: 1.71 (inactive)

CC(=O)CCCCn1c(=O)c2c(ncn2C)n(C)c1=O [Pentoxifylline] (stock concentration (mM, diluted 1:100): 10)
CDA2-GFP sporulation assay sensitivity score [1]: 0.09 (inactive) | HIS4 meiotic recombination assay sensitivity score [2]: -0.42 (inactive) | growth sensitivity score [3]: -1.09 (inactive) | growth sensitivity score [4]: -0.51 (inactive)

COc1ccc(-c2cc(=O)c3c(OC)c(OC)c(OC)c(OC)c3o2)cc1OC [Nobiletin] (stock concentration (mM, diluted 1:100): 10)
CDA2-GFP sporulation assay sensitivity score [1]: 5.43 (inactive) | HIS4 meiotic recombination assay sensitivity score [2]: 1.02 (inactive) | growth sensitivity score [3]: 3.87 (active) | growth sensitivity score [4]: 4.43 (active)

Cc1cccc(C)c1NC(=O)C1CCCCN1C (stereo not drawn) [Mepivacaine hydrochloride] (stock concentration (mM, diluted 1:100): 10)
CDA2-GFP sporulation assay sensitivity score [1]: 1.82 (inactive) | HIS4 meiotic recombination assay sensitivity score [2]: 0.1 (inactive) | growth sensitivity score [3]: -3.28 | growth sensitivity score [4]: -0.29 (inactive)

CO[C@H]1/C=C/O[C@@]2(C)Oc3c(C)c(O)c4c(O)c(c5c(nc6cc(C)ccn65)c4c3C2=O)NC(=O)/C(C)=C\C=C\[C@H](C)[C@H](O)[C@@H](C)[C@@H](O)[C@@H](C)[C@H](OC(C)=O)[C@@H]1C [Rifaximin] (stock concentration (mM, diluted 1:100): 10)
CDA2-GFP sporulation assay sensitivity score [1]: 4.99 (inactive) | HIS4 meiotic recombination assay sensitivity score [2]: -0.87 (inactive) | growth sensitivity score [3]: -1.56 (inactive) | growth sensitivity score [4]: -1.64 (inactive)

CC1(C)S[C@@H]2[C@H](/N=C/N3CCCCCC3)C(=O)N2[C@H]1C(=O)O [Mecillinam] (stock concentration (mM, diluted 1:100): 10)
CDA2-GFP sporulation assay sensitivity score [1]: 0.59 (inactive) | HIS4 meiotic recombination assay sensitivity score [2]: -0.86 (inactive) | growth sensitivity score [3]: -0.02 (inactive) | growth sensitivity score [4]: 1.05 (inactive)

CC(=O)N1CCN(c2ccc(OCC3COC(Cn4ccnc4)(c4ccc(Cl)cc4Cl)O3)cc2)CC1 (stereo not drawn) [Ketoconazole] (stock concentration (mM, diluted 1:100): 10)
CDA2-GFP sporulation assay sensitivity score [1]: 0.13 (inactive) | HIS4 meiotic recombination assay sensitivity score [2]: -1.74 (inactive) | growth sensitivity score [3]: 155 (active) | growth sensitivity score [4]: 35.3 (active)

OCc1cc(C(O)CNCCCCCCOCCCCc2ccccc2)ccc1O (stereo not drawn) [Salmeterol] (stock concentration (mM, diluted 1:100): 10)
CDA2-GFP sporulation assay sensitivity score [1]: 10.5 (inactive) | HIS4 meiotic recombination assay sensitivity score [2]: 0.79 (inactive) | growth sensitivity score [3]: 41.2 (active) | growth sensitivity score [4]: 3.81 (active)

C#C[C@]1(O)CC[C@H]2[C@@H]3CCC4=CC(=O)CC[C@@H]4[C@H]3CC[C@@]21CC [Levonorgestrel] (stock concentration (mM, diluted 1:100): 10)
CDA2-GFP sporulation assay sensitivity score [1]: 0.19 (inactive) | HIS4 meiotic recombination assay sensitivity score [2]: -2.79 (inactive) | growth sensitivity score [3]: -0.41 (inactive) | growth sensitivity score [4]: 0.89 (inactive)

O=c1c(O[C@@H]2O[C@H](CO)[C@H](O)[C@H](O)[C@H]2O)c(-c2ccc(O)c(O)c2)oc2cc(O)cc(O)c12 [Hyperoside] (stock concentration (mM, diluted 1:100): 8.8)
CDA2-GFP sporulation assay sensitivity score [1]: 0.06 (inactive) | HIS4 meiotic recombination assay sensitivity score [2]: 0.06 (inactive) | growth sensitivity score [3]: 0.09 (inactive) | growth sensitivity score [4]: -0.31 (inactive)

C[C@H]1O[C@H](O[C@H]2[C@H](O)[C@@H](O)[C@@H](O[C@H]3[C@H](O)[C@@H](O)C(O)O[C@@H]3CO)O[C@@H]2CO)[C@H](O)[C@@H](O)[C@@H]1N[C@H]1C=C(CO)[C@@H](O)[C@H](O)[C@H]1O (stereo partly drawn) [Acarbose] (stock concentration (mM, diluted 1:100): 10)
CDA2-GFP sporulation assay sensitivity score [1]: 0.28 (inactive) | HIS4 meiotic recombination assay sensitivity score [2]: -0.56 (inactive) | growth sensitivity score [3]: -2.1 | growth sensitivity score [4]: -1.13 (inactive)

CCCCCCCCCCC[C@@H](C[C@@H]1OC(=O)[C@H]1CCCCCC)OC(=O)[C@H](CC(C)C)NC=O [Orlistat] (stock concentration (mM, diluted 1:100): 10)
CDA2-GFP sporulation assay sensitivity score [1]: -2.33 (inactive) | HIS4 meiotic recombination assay sensitivity score [2]: -1.52 (inactive) | growth sensitivity score [3]: -0.73 (inactive) | growth sensitivity score [4]: 0.78 (inactive)

CC1(C)O[C@@H]2[C@@H](CO[C@@]3(COS(N)(=O)=O)OC(C)(C)O[C@@H]23)O1 [Topiramate] (stock concentration (mM, diluted 1:100): 10)
CDA2-GFP sporulation assay sensitivity score [1]: -1.32 (inactive) | HIS4 meiotic recombination assay sensitivity score [2]: 0.22 (inactive) | growth sensitivity score [3]: -0.81 (inactive) | growth sensitivity score [4]: -1.18 (inactive)

Cc1sc(N)c(C(=O)c2cccc(C(F)(F)F)c2)c1C (stock concentration (mM, diluted 1:100): 10)
CDA2-GFP sporulation assay sensitivity score [1]: 11.1 (active) | HIS4 meiotic recombination assay sensitivity score [2]: 1.22 (inactive) | growth sensitivity score [3]: 143 (active) | growth sensitivity score [4]: 9.52 (active)

C=CCc1ccc(O)c(-c2ccc(O)c(CC=C)c2)c1 [Honokiol] (stock concentration (mM, diluted 1:100): 10.1)
CDA2-GFP sporulation assay sensitivity score [1]: 0.56 (inactive) | HIS4 meiotic recombination assay sensitivity score [2]: -1.68 (inactive)

OCCN1CCN(CCCN2c3ccccc3Sc3ccc(C(F)(F)F)cc32)CC1 [Fluphenazine hydrochloride] (stock concentration (mM, diluted 1:100): 10)
CDA2-GFP sporulation assay sensitivity score [1]: -0.3 (inactive) | HIS4 meiotic recombination assay sensitivity score [2]: 7.55 (active)

O=C(O)/C=C/c1ccc(Cn2ccnc2)cc1 [Ozagrel hydrochloride] (stock concentration (mM, diluted 1:100): 8.6)
CDA2-GFP sporulation assay sensitivity score [1]: 0.27 (inactive) | HIS4 meiotic recombination assay sensitivity score [2]: 0.54 (inactive) | growth sensitivity score [3]: 0.64 (inactive) | growth sensitivity score [4]: 2.72 (active)

CC(C)NCC(O)c1ccc(NS(C)(=O)=O)cc1 (stereo not drawn) [Sotalol hydrochloride] (stock concentration (mM, diluted 1:100): 8.8)
CDA2-GFP sporulation assay sensitivity score [1]: -0.03 (inactive) | HIS4 meiotic recombination assay sensitivity score [2]: -0.43 (inactive) | growth sensitivity score [3]: -0.51 (inactive) | growth sensitivity score [4]: -1.04 (inactive)

O=c1ncc(F)c[nH]1 [5-Fluoro-2-Pyrimidone] (stock concentration (mM, diluted 1:100): 10)
CDA2-GFP sporulation assay sensitivity score [1]: 0.54 (inactive) | HIS4 meiotic recombination assay sensitivity score [2]: -0.02 (inactive) | growth sensitivity score [3]: -0.92 (inactive) | growth sensitivity score [4]: -2.08

COc1cc(/C=C/c2ccc(O)cc2)cc(OC)c1 [Pterostilbene] (stock concentration (mM, diluted 1:100): 10)
CDA2-GFP sporulation assay sensitivity score [1]: -2.39 (inactive) | HIS4 meiotic recombination assay sensitivity score [2]: -0.31 (inactive)

CCN(CC)C(=S)SSC(=S)N(CC)CC [Tetraethylthiuram disulfide] (stock concentration (mM, diluted 1:100): 10)
CDA2-GFP sporulation assay sensitivity score [1]: -1.5 (inactive) | HIS4 meiotic recombination assay sensitivity score [2]: -2.95 (inactive)

c1ccc(-c2ccc(C(c3ccccc3)n3ccnc3)cc2)cc1 (stereo not drawn) [Bifonazole] (stock concentration (mM, diluted 1:100): 10)
CDA2-GFP sporulation assay sensitivity score [1]: 0.04 (inactive) | HIS4 meiotic recombination assay sensitivity score [2]: -0.93 (inactive)

CCCCC(=O)N(Cc1ccc(-c2ccccc2-c2nnn[nH]2)cc1)[C@H](C(=O)O)C(C)C [Valsartan] (stock concentration (mM, diluted 1:100): 10)
CDA2-GFP sporulation assay sensitivity score [1]: 0.42 (inactive) | HIS4 meiotic recombination assay sensitivity score [2]: -0.5 (inactive) | growth sensitivity score [3]: -1.81 (inactive) | growth sensitivity score [4]: -1.05 (inactive)

CCOC(=O)[C@H](CCc1ccccc1)N[C@@H](C)C(=O)N1[C@H](C(=O)O)C[C@@H]2CCC[C@@H]21 [Ramipril] (stock concentration (mM, diluted 1:100): 10)
CDA2-GFP sporulation assay sensitivity score [1]: 0.92 (inactive) | HIS4 meiotic recombination assay sensitivity score [2]: -1.04 (inactive) | growth sensitivity score [3]: 2.05 (active) | growth sensitivity score [4]: -0.9 (inactive)

COc1ccc(/C=C/C(=O)Nc2ccccc2C(=O)O)cc1OC [Tranilast] (stock concentration (mM, diluted 1:100): 10)
CDA2-GFP sporulation assay sensitivity score [1]: 0.24 (inactive) | HIS4 meiotic recombination assay sensitivity score [2]: 0.1 (inactive) | growth sensitivity score [3]: -1.78 (inactive) | growth sensitivity score [4]: -0.6 (inactive)

CN1CCN(CCCN2c3ccccc3Sc3ccc(C(F)(F)F)cc32)CC1 [Trifluoperazine dihydrochloride] (stock concentration (mM, diluted 1:100): 10)
CDA2-GFP sporulation assay sensitivity score [1]: -0.39 (inactive) | HIS4 meiotic recombination assay sensitivity score [2]: -2.62 (inactive)

O=C1N(c2ccccc2)c2ccccc2C1(Cc1ccncc1)Cc1ccncc1 (stock concentration (mM, diluted 1:100): 10)
CDA2-GFP sporulation assay sensitivity score [1]: 0.26 (inactive) | HIS4 meiotic recombination assay sensitivity score [2]: 0.8 (inactive) | growth sensitivity score [3]: 8.78 (active) | growth sensitivity score [4]: 1.8 (inactive)

CC[C@H]1OC(=O)[C@H](C)[C@@H](O[C@H]2C[C@@](C)(OC)[C@@H](O)[C@H](C)O2)[C@H](C)[C@@H](O[C@@H]2O[C@H](C)C[C@H](N(C)C)[C@H]2O)[C@](C)(OC)C[C@@H](C)C(=O)[C@H](C)[C@@H](O)[C@]1(C)O [Clarithromycin] (stock concentration (mM, diluted 1:100): 10)
CDA2-GFP sporulation assay sensitivity score [1]: -0.51 (inactive) | HIS4 meiotic recombination assay sensitivity score [2]: -1.54 (inactive) | growth sensitivity score [3]: -1.97 (inactive) | growth sensitivity score [4]: 1.37 (inactive)

O=C1N[C@H](C(=O)O)CS1 [Procysteine] (stock concentration (mM, diluted 1:100): 10)
CDA2-GFP sporulation assay sensitivity score [1]: 0.97 (inactive) | HIS4 meiotic recombination assay sensitivity score [2]: -0.93 (inactive) | growth sensitivity score [3]: -2.4 | growth sensitivity score [4]: -0.31 (inactive)

CN(C)CCCC1(c2ccc(F)cc2)OCc2cc(C#N)ccc21 (stereo not drawn) [Citalopram hydrobromide] (stock concentration (mM, diluted 1:100): 7.9)
CDA2-GFP sporulation assay sensitivity score [1]: -1.83 (inactive) | HIS4 meiotic recombination assay sensitivity score [2]: 7.31 (active) | growth sensitivity score [3]: 0.63 (inactive) | growth sensitivity score [4]: -0.04 (inactive)

CN1CCN2c3ncccc3Cc3ccccc3C2C1 (stereo not drawn) [Mirtazapine] (stock concentration (mM, diluted 1:100): 10)
CDA2-GFP sporulation assay sensitivity score [1]: 12.7 (inactive) | HIS4 meiotic recombination assay sensitivity score [2]: 3.31 (inactive) | growth sensitivity score [3]: 2.89 (active) | growth sensitivity score [4]: -0.03 (inactive)
